± gives the standard deviation of the averaged measurements.

One test concerns K562. Description: relative cell viability (ATPlite) vs untreated control (fraction); higher = less toxic. The settings on record: 1 µM; 72 h. A general note: Cellular ATP, detected with luciferase, serves as a proxy for viable cell number.
`O=C1c2ccccc2-c2nc3nnnn3nc21` [PDK1/Akt/Flt Dual Pathway Inhibitor] registered a relative cell viability of 0.028 ± 0.0014.
Turning to `CS(=O)(=O)c1ccc(-c2nc(-c3ccc(F)cc3)c(-c3ccncc3)[nH]2)cc1`, the relative cell viability is 0.831 ± 0.064.
`O=C1NC(=O)C(c2cn(CCCO)c3ncccc23)=C1c1cnccn1` [GSK-3b Inhibitor XI] gave a relative cell viability of 0.915 ± 0.075.
With `COc1cc(SC)ccc1C(=O)N1CCC(Cc2ccccc2)CC1` [p38 MAP Kinase Inhibitor VI, JX401], the relative cell viability stood at 0.807 ± 0.042.
`CC(C)(C)c1nc2c3cc[nH]c(=O)c3c3cc(F)ccc3c2[nH]1` [JAK Inhibitor I]: the relative cell viability is 0.796 ± 0.072.
As for `COc1ccc(CNc2nc(N(CCO)CCO)nc3c2ncn3C(C)C)cc1` [Cdk2 Inhibitor III], the relative cell viability stood at 0.855 ± 0.061.
The compound `O=c1c(O)c(-c2ccc(O)c(O)c2)oc2cc(O)c(O)c(O)c12` [Quercetagetin] registered a relative cell viability of 0.799 ± 0.086.
Same read-out and setting: with `Cc1ncc2ccccc2c1C#N` [4-Cyano-3-methylisoquinoline] the figure was 0.917 ± 0.06.
Same read-out and setting: for `Cn1cc(C2=C(c3cn(CCCSC(=N)N)c4ccccc34)C(=O)NC2=O)c2ccccc21` the value was 0.834 ± 0.1; for `COc1cc2ncc(-c3ccccc3)nc2cc1OC`, 0.888 ± 0.083.
For `c1nc2c(NC3CCCCC3)nc(Nc3ccc(N4CCOCC4)cc3)nc2[nH]1` [Reversine], the relative cell viability is 0.578 ± 0.048.
The same measure, in the same setting: with `CC(=O)c1ccc(N2CCOCC2)cc1O` [DNA-PK Inhibitor III] the figure was 0.878 ± 0.059; with `OCC(O)CCO/N=C1\C(c2c(O)[nH]c3ccccc23)=Nc2ccccc21` (centres undefined) [Indirubin Derivative E804], 0.753 ± 0.058.
`O=c1c2ccccc2[nH]c(=S)n1CCN1CCC(=C(c2ccc(F)cc2)c2ccc(F)cc2)CC1` [Diacylglycerol Kinase Inhibitor II] registered a relative cell viability of 0.867 ± 0.094.
On the same count and under the same terms, with `CCCCc1c(-c2ccc(OC)cc2)[nH]c2nccnc12` [Aloisine, RP106] the figure was 0.929 ± 0.046.
In the case of `CC(=O)O/N=C1/C(c2c(O)[nH]c3cc(Br)ccc23)=Nc2ccccc21` [GSK-3 Inhibitor X], the relative cell viability amounted to 0.885 ± 0.08.
`CCN(CC)CCCCN1c2ccccc2Oc2ccc(Cl)cc21` [Akt Inhibitor X] had a relative cell viability of 0.848 ± 0.089.
The same measure, in the same setting: with `NS(=O)(=O)c1ccc(N=Nc2c(O)[nH]c3ccc(Br)cc23)cc1` [Cdk2 Inhibitor II] the figure was 0.839 ± 0.084; with `COc1nccc(-c2c(-c3ccc(F)cc3)ncn2C2CCC(O)CC2)n1` (centres undefined), 0.86 ± 0.11.
With `O=C1Nc2ccc(Cl)cc2/C1=C/c1cc(Cl)c(O)c(Cl)c1` [PKR Inhibitor, Negative Control], the relative cell viability was determined as 0.848 ± 0.072.
Still for that read-out and setting: with `NC(=O)Nc1cc(-c2ccccc2)sc1C(N)=O` [IKK-2 Inhibitor XI] the figure was 0.983 ± 0.09; with `O=C(c1ccc(Nc2nccc(-c3cc4ccccc4s3)n2)cc1)N1CCC(N2CCCC2)CC1` [IKK Inhibitor VII], 0.773 ± 0.022.
`CC[n+]1c(/C=C/N(C)c2ccccc2)n(-c2ccccc2)c2ccc(-c3nc4ccccc4s3)cc21` [Akt Inhibitor IV] returned a relative cell viability of 0.169 ± 0.082.
The compound `CCC(CO)Nc1nc(NCc2ccccc2)c2ncn(C(C)C)c2n1` [Roscovitine, (S)-Isomer] showed a relative cell viability of 0.912 ± 0.081.
`CNc1cc2c(Nc3cccc(Br)c3)ncnc2cn1` had a relative cell viability of 0.995 ± 0.043.
`Cc1cc(Nc2nc(-c3ccccc3)nc3ccccc23)n[nH]1` [GSK-3 Inhibitor XIII] registered a relative cell viability of 0.937 ± 0.041.
Same read-out and setting: with `CCN(CC)C(=O)c1ccc(Nc2nc(OCC3CCCCC3)c3[nH]cnc3n2)cc1` [Cdk2 Inhibitor IV, NU6140] the figure was 0.775 ± 0.041.
`COc1cc2ncnc(N3CCN(C(=O)Nc4ccc(Oc5ccccc5)cc4)CC3)c2cc1OC` [PDGF Receptor Tyrosine Kinase Inhibitor III] displayed a relative cell viability of 0.736 ± 0.03.
Compound `Cn1cnc2cc3c(Nc4cccc(Br)c4)ncnc3cc21` showed a relative cell viability of 1.02 ± 0.078.
`Nc1nc(Nc2ccc(S(N)(=O)=O)cc2)nn1C(=S)Nc1c(F)cccc1F` [Cdk1/2 Inhibitor III] registered a relative cell viability of 0.0545 ± 0.0021.
In turn, `CCOc1nc(NC(=O)Cc2cc(OC)ccc2OC)cc(N)c1C#N` [JNK Inhibitor VIII] gave a relative cell viability of 0.983 ± 0.035.
In turn, `NC(=O)Nc1sc(-c2ccccc2)cc1C(N)=O` [IKK-2 Inhibitor VI] had a relative cell viability of 0.861 ± 0.097.

A further test concerns K562. As to the kind of experiment: relative cell viability (ATPlite) vs untreated control, with imatinib (fraction); higher = less toxic. The settings on record: 1 µM; 72 h; imatinib 0.125 µM.
Regarding `O=C1c2ccccc2-c2nc3nnnn3nc21` [PDK1/Akt/Flt Dual Pathway Inhibitor], the relative cell viability is 0.0249 ± 0.0025.
In turn, `CS(=O)(=O)c1ccc(-c2nc(-c3ccc(F)cc3)c(-c3ccncc3)[nH]2)cc1` yielded a relative cell viability of 0.703 ± 0.043.
`O=C1NC(=O)C(c2cn(CCCO)c3ncccc23)=C1c1cnccn1` [GSK-3b Inhibitor XI] showed a relative cell viability of 0.757 ± 0.046.
In turn, `COc1cc(SC)ccc1C(=O)N1CCC(Cc2ccccc2)CC1` [p38 MAP Kinase Inhibitor VI, JX401] registered a relative cell viability of 0.716 ± 0.023.
On to `CC(C)(C)c1nc2c3cc[nH]c(=O)c3c3cc(F)ccc3c2[nH]1` [JAK Inhibitor I], for which the relative cell viability is 0.72 ± 0.035.
On the same count and under the same terms, with `COc1ccc(CNc2nc(N(CCO)CCO)nc3c2ncn3C(C)C)cc1` [Cdk2 Inhibitor III] the figure was 0.772 ± 0.058.
`O=c1c(O)c(-c2ccc(O)c(O)c2)oc2cc(O)c(O)c(O)c12` [Quercetagetin] had a relative cell viability of 0.64 ± 0.025.
The compound `Cc1ncc2ccccc2c1C#N` [4-Cyano-3-methylisoquinoline] gave a relative cell viability of 0.828 ± 0.032.
Turning to `Cn1cc(C2=C(c3cn(CCCSC(=N)N)c4ccccc34)C(=O)NC2=O)c2ccccc21`, the relative cell viability came to 0.733 ± 0.062.
Same read-out and setting: with `COc1cc2ncc(-c3ccccc3)nc2cc1OC` the figure was 0.76 ± 0.045; with `c1nc2c(NC3CCCCC3)nc(Nc3ccc(N4CCOCC4)cc3)nc2[nH]1` [Reversine], 0.398 ± 0.075; with `CC(=O)c1ccc(N2CCOCC2)cc1O` [DNA-PK Inhibitor III], 0.782 ± 0.027.
Compound `OCC(O)CCO/N=C1\C(c2c(O)[nH]c3ccccc23)=Nc2ccccc21` (centres undefined) [Indirubin Derivative E804] returned a relative cell viability of 0.644 ± 0.071.
In the case of `O=c1c2ccccc2[nH]c(=S)n1CCN1CCC(=C(c2ccc(F)cc2)c2ccc(F)cc2)CC1` [Diacylglycerol Kinase Inhibitor II], the relative cell viability worked out at 0.768 ± 0.07.
Still for that read-out and setting: for `CCCCc1c(-c2ccc(OC)cc2)[nH]c2nccnc12` [Aloisine, RP106] the value was 0.819 ± 0.05.
In turn, `CC(=O)O/N=C1/C(c2c(O)[nH]c3cc(Br)ccc23)=Nc2ccccc21` [GSK-3 Inhibitor X] returned a relative cell viability of 0.76 ± 0.036.
Still for that read-out and setting: with `CCN(CC)CCCCN1c2ccccc2Oc2ccc(Cl)cc21` [Akt Inhibitor X] the figure was 0.77 ± 0.061.
The compound `NS(=O)(=O)c1ccc(N=Nc2c(O)[nH]c3ccc(Br)cc23)cc1` [Cdk2 Inhibitor II] yielded a relative cell viability of 0.825 ± 0.052.
In turn, `COc1nccc(-c2c(-c3ccc(F)cc3)ncn2C2CCC(O)CC2)n1` (centres undefined) yielded a relative cell viability of 0.794 ± 0.067.
Take `O=C1Nc2ccc(Cl)cc2/C1=C/c1cc(Cl)c(O)c(Cl)c1` [PKR Inhibitor, Negative Control]: the relative cell viability was determined as 0.721 ± 0.058.
On the same count and under the same terms, for `NC(=O)Nc1cc(-c2ccccc2)sc1C(N)=O` [IKK-2 Inhibitor XI] the value was 0.802 ± 0.037; for `O=C(c1ccc(Nc2nccc(-c3cc4ccccc4s3)n2)cc1)N1CCC(N2CCCC2)CC1` [IKK Inhibitor VII], 0.632 ± 0.031; for `CC[n+]1c(/C=C/N(C)c2ccccc2)n(-c2ccccc2)c2ccc(-c3nc4ccccc4s3)cc21` [Akt Inhibitor IV], 0.0639 ± 0.02.
The same measure, in the same setting: for `CCC(CO)Nc1nc(NCc2ccccc2)c2ncn(C(C)C)c2n1` [Roscovitine, (S)-Isomer] the value was 0.729 ± 0.057; for `CNc1cc2c(Nc3cccc(Br)c3)ncnc2cn1`, 0.807 ± 0.023.
For `Cc1cc(Nc2nc(-c3ccccc3)nc3ccccc23)n[nH]1` [GSK-3 Inhibitor XIII], the relative cell viability came out at 0.711 ± 0.034.
For `CCN(CC)C(=O)c1ccc(Nc2nc(OCC3CCCCC3)c3[nH]cnc3n2)cc1` [Cdk2 Inhibitor IV, NU6140], the relative cell viability was found to be 0.672 ± 0.031.
Compound `COc1cc2ncnc(N3CCN(C(=O)Nc4ccc(Oc5ccccc5)cc4)CC3)c2cc1OC` [PDGF Receptor Tyrosine Kinase Inhibitor III] yielded a relative cell viability of 0.649 ± 0.029.
The compound `Cn1cnc2cc3c(Nc4cccc(Br)c4)ncnc3cc21` returned a relative cell viability of 0.874 ± 0.02.
In turn, `Nc1nc(Nc2ccc(S(N)(=O)=O)cc2)nn1C(=S)Nc1c(F)cccc1F` [Cdk1/2 Inhibitor III] yielded a relative cell viability of 0.0471 ± 0.0048.
As for `CCOc1nc(NC(=O)Cc2cc(OC)ccc2OC)cc(N)c1C#N` [JNK Inhibitor VIII], the relative cell viability was 0.769 ± 0.053.
`NC(=O)Nc1sc(-c2ccccc2)cc1C(N)=O` [IKK-2 Inhibitor VI] gave a relative cell viability of 0.695 ± 0.056.

These data come from the supplement of paper PMC4100887.
